Here are results for 40 compounds from ChEMBL document CHEMBL3433997, “St. Jude Leishmania screening dataset” (2016).

The target in one assay is Solute carrier family 2, facilitated glucose transporter member 1 (Homo sapiens) (UniProt P11166). The experiment in a line: ST_JUDE_LEISH: Cytotoxicity at 2uM final concentration against transgenic Leishmania Mexicana promastigotes LmGLUT1 that are glucose transport deficient and complemented with the human glucose transporter GLUT1. Activity is measured by DNA content using SYBR green in vitro. Format: functional.
Chain of Solute carrier family 2, facilitated glucose transporter member 1 (Homo sapiens) (P11166 whole entry): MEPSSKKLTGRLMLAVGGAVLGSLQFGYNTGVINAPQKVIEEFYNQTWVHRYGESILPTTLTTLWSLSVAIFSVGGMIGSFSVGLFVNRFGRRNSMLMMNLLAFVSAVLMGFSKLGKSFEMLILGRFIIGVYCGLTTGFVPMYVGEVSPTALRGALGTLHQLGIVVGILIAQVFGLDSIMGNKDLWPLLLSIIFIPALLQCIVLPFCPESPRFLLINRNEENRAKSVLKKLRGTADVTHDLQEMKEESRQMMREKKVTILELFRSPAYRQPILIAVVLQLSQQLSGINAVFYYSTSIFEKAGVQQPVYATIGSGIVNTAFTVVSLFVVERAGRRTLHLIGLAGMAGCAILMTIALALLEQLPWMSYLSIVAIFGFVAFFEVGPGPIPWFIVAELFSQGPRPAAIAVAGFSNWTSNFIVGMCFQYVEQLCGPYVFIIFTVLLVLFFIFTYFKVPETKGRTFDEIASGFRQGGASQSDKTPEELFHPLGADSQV
As for `O=c1ccc(CNc2nc(NCCc3ccccc3)nc3cc(Cl)ccc23)c[nH]1`, the inhibition was determined as 1.81%.

In the case of `CCCCCCN1CCC(NCc2ccc(CN(C)C)cc2)CC1`, the inhibition was 0.45%.

`Cc1[nH]c(C)c(-c2ccc(-c3ccccc3Cl)nc2)c(=O)c1Cl`: the inhibition was determined as 3.05%.

`NCC1CCCN1Cc1cccc(-c2ccc(-c3nc4ccccc4[nH]3)s2)c1` (stereo not given): the inhibition worked out at 9.15%.

On to `Cc1ccccc1NC(=S)NC1CCN(CCCCCNC(=O)/C=C/c2ccc(Cl)c(Cl)c2)CC1`, for which the inhibition is 5.52%.

Consider `O=C(COc1ccc(F)cc1)NC1CCN(c2ccnc3cc(Cl)ccc23)C1` (stereo not given), for which the inhibition stood at 7.22%.

As to `O=C(/C=C/c1ccc(Cl)c(Cl)c1)NCCCCCN1CCC(C(=O)Nc2ccc(F)c(Cl)c2)CC1`, the inhibition stood at 4.66%.

As to `CCN(C1CCCCC1)S(=O)(=O)c1ccc(OC)c(N2CCN(C(=O)C(Cl)(Cl)Cl)CC2)c1`, the inhibition is -1.48%.

In the case of `O=C(C=Cc1cn(-c2ccccc2)nc1-c1ccccc1)N1CCN(c2ccncc2)CC1`, the inhibition is 5.75%.

Turning to `CCCCC(N)COc1cccc2c(-c3ccncc3)c(-c3cccc(NC(=O)Nc4ccccc4)c3)nn12` (stereo not given), the inhibition was 3.39%.

Turning to `CN1CCN(CCCN(Cc2ccc(-c3cccc(CNCc4ccc5c(c4)OCO5)c3)cc2)C(=O)NCCc2ccccc2)CC1`, the inhibition was found to be 5.4%.

On to `COc1ccc2ncc(Cl)c(NCC3(O)CCC(NCc4ccc5c(n4)NC(=O)CS5)CC3)c2n1` (stereo not given), for which the inhibition turned out to be 4.63%.

Regarding `Cc1nc2ccc(S(=O)(=O)Nc3ccc(C(=O)N[C@@H](CCC(=O)O)C(=O)O)cc3)cc2c(=O)[nH]1`, the inhibition amounted to 0.38%.

Take `COc1ccc(CNCCc2cccs2)cc1-c1ccc(S(=O)(=O)NCCN2CCCC2)s1`: the inhibition is 4.99%.

Take `COc1ccc(-n2nc(C)c3c2NC(=O)CC3c2ccccc2OCc2ccc(F)cc2)cc1` (stereo not given): the inhibition was found to be 4.97%.

Take `COc1ccc2c(c1)S(=O)(=O)N=C(N1CCCC1c1ccc(Cl)c(Cl)c1)N2C` (stereo not given): the inhibition is -1.4%.

`COc1ccc(CNC(=O)Nc2cc3cc(-c4ccc(CN(C)C)cc4)ccc3n3c(C)nnc23)cc1`: the inhibition worked out at 4.84%.

On to `CCOC(=O)c1c(C)noc1Nc1cccc(C)c1C`, for which the inhibition was -3.16%.

As for `CCOc1ccc2[nH]c(C)cc(=NN=Cc3cccc(C)n3)c2c1`, the inhibition was 3.19%.

On to `CCC1CCCCN1S(=O)(=O)c1ccc(NC(=O)c2cc(C)on2)cc1` (stereo not given), for which the inhibition amounted to 2.22%.

As for `COc1cc(-c2nnc(SCC(=O)Nc3cc(C)on3)n2C)cc(OC)c1O`, the inhibition came to 7.83%.

With `Cc1[nH]c(C)c(-c2ccc(OCCn3cnc(Cl)c3Cl)cc2)c(=O)c1Br`, the inhibition was -1.35%.

In the case of `COc1cc(C(=O)N2COCC(CCCN3CCC(N4CCCC4)CC3)(c3ccc(Cl)c(Cl)c3)C2)cc(OC)c1OC` (stereo not given), the inhibition was 3.3%.

Turning to `COCCn1c(C)cc(C(=O)CN2C(=O)NC(C)(c3ccc(C(C)(C)C)cc3)C2=O)c1C` (stereo not given), the inhibition was -1.09%.

Regarding `CCOc1ccc2c(=NN=Cc3ccccn3)cc(C)[nH]c2c1`, the inhibition was 9.68%.

With `Cc1[nH]cc(Br)c(=O)c1-c1ccc(Oc2ccccc2)cc1`, the inhibition was 2.07%.

Regarding `Cc1cc(OCC2CCCN(c3ncc(C(=O)NC4CC4)cc3Cl)C2)ccc1F` (stereo not given), the inhibition worked out at 0.51%.

`CCOC(=O)c1ccc(N2CCN(c3cc(Cl)ccc3C)CC2)c(NC(=O)Nc2ccc(Cl)c(Cl)c2)c1`: the inhibition is -3.21%.

`CCOc1ccc(NC(=O)c2cccc(CN3CCCN(Cc4cccc(O)c4)CC3)c2)cc1`: the inhibition is -0.94%.

Regarding `CN(Cc1cccc(O)c1)C1CCCN(c2cc(NC(=O)c3ccc(F)cc3)ccn2)C1` (stereo not given), the inhibition was 3.85%.

On to `CN(CCN1CCC(c2c[nH]c3ccccc23)CC1)C(=O)OCCCCCNC(=O)/C=C/c1ccc(Cl)c(Cl)c1`, for which the inhibition turned out to be 9.15%.

Regarding `Cc1cc(NC(=O)Nc2ccc(N(C)C)cc2)c2cc(Cl)ccc2n1`, the inhibition was 1.15%.

With `CCCC(=O)c1cnc2c(Oc3cc(Cl)ncn3)cccc2c1Nc1ccccc1C`, the inhibition was 6.96%.

Turning to `CCN(CC)CCN(Cc1ccc(-c2ccc(C(F)(F)F)cc2)cc1)C(=O)Cn1c(SCc2ccc(F)cc2)nc(=O)c2ccccc21`, the inhibition worked out at 4.02%.

As to `c1cc(-c2ccc(CNC3CCOCC3)cc2)cc(-c2nc3ccccc3[nH]2)c1`, the inhibition is -0.19%.

On to `Cc1cccc2nc(-c3cccc(-c4cccc(NC(=O)Cc5ccc[n+]([O-])c5)c4)c3)[nH]c12`, for which the inhibition amounted to 1.71%.

On to `O=C(Nc1ccc(Br)c(C(F)(F)F)c1)c1cccc([N+](=O)[O-])c1`, for which the inhibition was 3.35%.

For `Cc1ccc(CN2CCCN(Cc3cccc(C(=O)Nc4ccc(C(C)(C)C)cc4)c3)CC2)s1`, the inhibition is 7.92%.

Consider `O=C(NC1CCCCC1)N(Cc1ccccc1-c1ccc(CNCCc2ccccc2)cc1)C1CCN(Cc2ccccc2)CC1`, for which the inhibition turned out to be 4.39%.

Take `CC(CN1CCN(C)CC1)C(=O)Nc1ccc(-c2ccc(-c3nc4cc(F)ccc4[nH]3)cc2)cc1` (stereo not given): the inhibition was 9.06%.

The target in the next assay is Hexose transporter 1 (Plasmodium falciparum) (UniProt O97467). The experiment in a line: ST_JUDE_LEISH: Cytotoxicity at 2uM final concentration against transgenic Leishmania Mexicana promastigotes LmPfHT that are glucose transport deficient and complemented with the Plasmodium falciparum hexose transporter. Activity is measured by DNA content using SYBR green in vitro. It counts as functional.
`O=c1ccc(CNc2nc(NCCc3ccccc3)nc3cc(Cl)ccc23)c[nH]1`: the inhibition turned out to be 0.69%.

`CCCCCCN1CCC(NCc2ccc(CN(C)C)cc2)CC1`: the inhibition stood at 2.27%.

Regarding `Cc1[nH]c(C)c(-c2ccc(-c3ccccc3Cl)nc2)c(=O)c1Cl`, the inhibition is 3.94%.

For the compound `NCC1CCCN1Cc1cccc(-c2ccc(-c3nc4ccccc4[nH]3)s2)c1` (stereo not given), the inhibition stood at 8.03%.

On to `Cc1ccccc1NC(=S)NC1CCN(CCCCCNC(=O)/C=C/c2ccc(Cl)c(Cl)c2)CC1`, for which the inhibition is 4.69%.

On to `O=C(COc1ccc(F)cc1)NC1CCN(c2ccnc3cc(Cl)ccc23)C1` (stereo not given), for which the inhibition stood at 6.11%.

For the compound `O=C(/C=C/c1ccc(Cl)c(Cl)c1)NCCCCCN1CCC(C(=O)Nc2ccc(F)c(Cl)c2)CC1`, the inhibition was 1.87%.

With `CCN(C1CCCCC1)S(=O)(=O)c1ccc(OC)c(N2CCN(C(=O)C(Cl)(Cl)Cl)CC2)c1`, the inhibition was -2.46%.

Consider `O=C(C=Cc1cn(-c2ccccc2)nc1-c1ccccc1)N1CCN(c2ccncc2)CC1`, for which the inhibition was 5.64%.

For the compound `CCCCC(N)COc1cccc2c(-c3ccncc3)c(-c3cccc(NC(=O)Nc4ccccc4)c3)nn12` (stereo not given), the inhibition amounted to 2.13%.

As to `CN1CCN(CCCN(Cc2ccc(-c3cccc(CNCc4ccc5c(c4)OCO5)c3)cc2)C(=O)NCCc2ccccc2)CC1`, the inhibition turned out to be 2.67%.

As for `COc1ccc2ncc(Cl)c(NCC3(O)CCC(NCc4ccc5c(n4)NC(=O)CS5)CC3)c2n1` (stereo not given), the inhibition was 3.3%.

With `Cc1nc2ccc(S(=O)(=O)Nc3ccc(C(=O)N[C@@H](CCC(=O)O)C(=O)O)cc3)cc2c(=O)[nH]1`, the inhibition was -1.45%.

`COc1ccc(CNCCc2cccs2)cc1-c1ccc(S(=O)(=O)NCCN2CCCC2)s1`: the inhibition turned out to be 5.45%.

Turning to `COc1ccc(-n2nc(C)c3c2NC(=O)CC3c2ccccc2OCc2ccc(F)cc2)cc1` (stereo not given), the inhibition was 4.4%.

Consider `COc1ccc2c(c1)S(=O)(=O)N=C(N1CCCC1c1ccc(Cl)c(Cl)c1)N2C` (stereo not given), for which the inhibition is -0.89%.

`COc1ccc(CNC(=O)Nc2cc3cc(-c4ccc(CN(C)C)cc4)ccc3n3c(C)nnc23)cc1`: the inhibition is 2.93%.

On to `CCOC(=O)c1c(C)noc1Nc1cccc(C)c1C`, for which the inhibition is -1.56%.

On to `CCOc1ccc2[nH]c(C)cc(=NN=Cc3cccc(C)n3)c2c1`, for which the inhibition amounted to 7.58%.

Turning to `CCC1CCCCN1S(=O)(=O)c1ccc(NC(=O)c2cc(C)on2)cc1` (stereo not given), the inhibition turned out to be 0.15%.

Take `COc1cc(-c2nnc(SCC(=O)Nc3cc(C)on3)n2C)cc(OC)c1O`: the inhibition was 7.61%.

In the case of `Cc1[nH]c(C)c(-c2ccc(OCCn3cnc(Cl)c3Cl)cc2)c(=O)c1Br`, the inhibition was -0.56%.

On to `COc1cc(C(=O)N2COCC(CCCN3CCC(N4CCCC4)CC3)(c3ccc(Cl)c(Cl)c3)C2)cc(OC)c1OC` (stereo not given), for which the inhibition amounted to 3.39%.

Turning to `COCCn1c(C)cc(C(=O)CN2C(=O)NC(C)(c3ccc(C(C)(C)C)cc3)C2=O)c1C` (stereo not given), the inhibition was found to be 1.07%.

For `CCOc1ccc2c(=NN=Cc3ccccn3)cc(C)[nH]c2c1`, the inhibition worked out at 7.32%.

On to `Cc1[nH]cc(Br)c(=O)c1-c1ccc(Oc2ccccc2)cc1`, for which the inhibition was determined as 2.3%.

Regarding `Cc1cc(OCC2CCCN(c3ncc(C(=O)NC4CC4)cc3Cl)C2)ccc1F` (stereo not given), the inhibition worked out at 1.78%.

For the compound `CCOC(=O)c1ccc(N2CCN(c3cc(Cl)ccc3C)CC2)c(NC(=O)Nc2ccc(Cl)c(Cl)c2)c1`, the inhibition is -3.18%.

As to `CCOc1ccc(NC(=O)c2cccc(CN3CCCN(Cc4cccc(O)c4)CC3)c2)cc1`, the inhibition was found to be 0.07%.

On to `CN(Cc1cccc(O)c1)C1CCCN(c2cc(NC(=O)c3ccc(F)cc3)ccn2)C1` (stereo not given), for which the inhibition was determined as 6.05%.

Consider `CN(CCN1CCC(c2c[nH]c3ccccc23)CC1)C(=O)OCCCCCNC(=O)/C=C/c1ccc(Cl)c(Cl)c1`, for which the inhibition was found to be 10.3%.

In the case of `Cc1cc(NC(=O)Nc2ccc(N(C)C)cc2)c2cc(Cl)ccc2n1`, the inhibition stood at 0.69%.

`CCCC(=O)c1cnc2c(Oc3cc(Cl)ncn3)cccc2c1Nc1ccccc1C`: the inhibition is 4.84%.

For `CCN(CC)CCN(Cc1ccc(-c2ccc(C(F)(F)F)cc2)cc1)C(=O)Cn1c(SCc2ccc(F)cc2)nc(=O)c2ccccc21`, the inhibition worked out at 1.11%.

On to `c1cc(-c2ccc(CNC3CCOCC3)cc2)cc(-c2nc3ccccc3[nH]2)c1`, for which the inhibition is 1.26%.

For the compound `Cc1cccc2nc(-c3cccc(-c4cccc(NC(=O)Cc5ccc[n+]([O-])c5)c4)c3)[nH]c12`, the inhibition was determined as 1.78%.

On to `O=C(Nc1ccc(Br)c(C(F)(F)F)c1)c1cccc([N+](=O)[O-])c1`, for which the inhibition was found to be 2.2%.

Regarding `Cc1ccc(CN2CCCN(Cc3cccc(C(=O)Nc4ccc(C(C)(C)C)cc4)c3)CC2)s1`, the inhibition was found to be 2.76%.

`O=C(NC1CCCCC1)N(Cc1ccccc1-c1ccc(CNCCc2ccccc2)cc1)C1CCN(Cc2ccccc2)CC1`: the inhibition is 3.18%.

As for `CC(CN1CCN(C)CC1)C(=O)Nc1ccc(-c2ccc(-c3nc4cc(F)ccc4[nH]3)cc2)cc1` (stereo not given), the inhibition amounted to 3.05%.

For orientation: inhibition means the relative decrease from the control value, in per cent.
